CYP2C9 act: CYP2C9 (human) activation | AID 1024 | activation factor at 5 µM | P11712 | recombinant CYP2C9, luciferin-H conversion, luminescence; active compounds read high; factor 1 = untreated enzyme, 0 = blocked | actives 1.4% (n = 96,000);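 active = activation factor of 2 or more for CYP2C9 at a 5 µM dose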;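 note: 0 = sulfaphenazole-blocked wells and 1 = vehicle-only wells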
Target sequence (P11712 whole entry, looked up): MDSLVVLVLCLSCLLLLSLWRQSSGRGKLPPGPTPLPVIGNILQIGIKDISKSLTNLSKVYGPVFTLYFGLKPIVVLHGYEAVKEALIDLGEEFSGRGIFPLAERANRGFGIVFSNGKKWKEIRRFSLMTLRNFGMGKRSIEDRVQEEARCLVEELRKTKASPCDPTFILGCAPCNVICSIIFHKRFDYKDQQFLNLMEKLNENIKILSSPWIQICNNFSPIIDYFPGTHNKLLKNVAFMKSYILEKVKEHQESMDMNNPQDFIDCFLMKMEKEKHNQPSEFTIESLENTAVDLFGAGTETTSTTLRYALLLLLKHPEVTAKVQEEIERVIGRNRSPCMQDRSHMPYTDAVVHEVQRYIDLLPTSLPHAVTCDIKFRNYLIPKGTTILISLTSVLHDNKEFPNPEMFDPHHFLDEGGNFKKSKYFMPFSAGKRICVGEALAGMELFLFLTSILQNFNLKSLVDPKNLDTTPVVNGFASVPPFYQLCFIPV
CYP2C19 inhib: blocks human cytochrome P450 2C19. P33261. CYP2C19 Supersomes, luciferin-H EGE luminescence, 30 min. inhibition, % at 5 µM. actives 21% (n = 96,000);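 active = CYP2C19 inhibition above a set limit at 5 µM in the primary screen, cut at about 50% in these data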;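 note: plate controls were negative control wells for no effect and 2.5 mM tranylcypromine positive control for full effect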
CYP2C9 inh: inhibitors of human CYP2C9 | CYP2C9 Supersomes, luciferin-H conversion, luminescence | inhibition, % at 5 µM | actives 20% (n = 96,000);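 active = blocking of liver enzyme CYP2C9 beyond about 50% at 5 µM, limit read from the data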
Cav3 T inh: inhibitors of human Cav3.2 T-type calcium channel | Cav3.2-expressing cells, Fluo-4 calcium fluorescence FDSS; active compounds read low | O95180 | B-score at 10 µM | actives 4% (n = 100,000);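 active = single-dose well whose peak fluorescence ratio is a statistical outlier from its plate by either plate-standardised score or position-corrected B-score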
CYP2C19 activ: increases human CYP2C19 enzyme activity; recombinant CYP2C19, luciferin-H EGE luminescence; active compounds read high; 0 = fully inhibited enzyme, 1 = untreated enzyme; activation factor at 5 µM; 96,000 tested, under 10 active;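 active = activation factor of at least 2 at 5 µM in the primary screen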;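 note: 0 = wells with 2.5 mM tranylcypromine and 1 = vehicle-only wells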
Numbers without * were called inactive; x = no result shown. Only some compounds are listed: those with a hit (about 27% of all), similar ones and a draw of the others.

SMILES	CYP2C9 act	CYP2C19 inhib	CYP2C9 inh	Cav3 T inh	CYP2C19 activ
CCCn1c(N)c(N2CCCCC2)c(=O)n(CC(=O)Nc2ccc(OC(F)(F)F)cc2)c1=O	1	-16	3	0.17	1.2
O=C(CN(Cc1ccco1)C(=O)CNS(=O)(=O)c1ccccc1)NC1CCCCC1	0.9	30	12	x	0.7
COc1ccc(Cn2nnnc2C(c2ccncc2)N2CCOCC2)cc1 (stereo not given)	0.2	90*	78*	0.73	0.1
CN(C)c1nc(NCc2ccccc2)nc(SCC(=O)Nc2ccc(Cl)c(Cl)c2)n1	0.1	48	86*	-4.1*	0.5
O=C(Cc1c[nH]c2ccccc12)N1CCc2ccccc21	0.2	92*	77*	-2.2	0.1
CSCCC(NC(=O)OC(C)(C)C)C(=O)Oc1ccc2c(=O)c(-c3ccc4c(c3)OCCO4)coc2c1 (stereo not given)	1	18	0	-0.3	0.8
COc1ccc(OC)c(Nc2nc(-c3sc(NC(=O)CC(C)C)nc3C)cs2)c1	0.2	28	78*	-0.54	0.7
NC(=O)C1=C[C@H](C2CCCCC2)C[C@H](OCc2ccc(CO)cc2)O1	x	x	x	0.65	x
C=CCn1c(SCc2ccc(C#N)cc2)nnc1-c1cccc(Cl)c1	0.4	97*	64*	-4.9*	0
Fc1ccc(Br)cc1C1C=C(c2ccc(Br)s2)Nc2ncnn21 (stereo not given)	0.5	96*	46	-2.9*	0
OC(CNCCc1ccccc1)c1ccccc1 (stereo not given)	1	67*	0	0.034	0.3
NC(=O)CC(NC(=O)Cc1cccc2ccccc12)c1ccc(N2CCc3ccccc3C2)c([N+](=O)[O-])c1 (stereo not given)	x	x	x	-0.72	x
Cn1c(=O)c2c(nc(Oc3ccc4ccccc4c3)n2C)n(C)c1=O	0.8	22	19	-0.41	0.8
CCCCOC(=O)c1ccc(NC(=O)c2ccc(F)cc2F)cc1	x	x	x	-2	x
N#Cc1cc(-c2ccccc2)cnc1Sc1ccccc1	0.2	28	78*	-0.24	0.7
CCN1C(=O)N(CC)C2C1N(C(C)=O)C(=O)N2C(C)=O (stereo not given)	x	x	x	0.6	x
CCC(=O)n1nc(NCc2ccccc2OC)nc1NCc1ccccc1OC	0.5	36	52*	-7.9*	0.6
CCCc1nnc(NC(=O)Cn2c(=O)oc3ccccc32)s1	0.5	39	54*	0.0013	0.6
O=C1C=C(c2cc3ccccc3s2)CCC1	x	x	x	-0.84	x
COc1ccc(NC(=O)CCc2nc(-c3ccccc3F)no2)cc1	0.3	78*	69*	-0.11	0.2
COc1ccc(C(=O)N2CCC(C(=O)NCc3ccccn3)CC2)cc1	1.2	-12	-16	1.3	1.1
O=C(O)c1ccc(-c2ccc(Cl)cc2Cl)o1	0.7	-7	32	-0.64	1.1
O=C(CCCN1C(=O)c2ccccc2C1=O)N1CCc2ccccc2C1	0.9	50*	13	1.3	0.5
Cc1nn(CC#N)c(=O)n1-c1cccc(F)c1	1.3	-30	-34	0.27	1.3
CCN(CC)C(=O)C1CCCN(c2ccc([N+](=O)[O-])cc2/C=N/NC(=O)c2cccc(Br)c2)C1 (stereo not given)	0.2	52*	85*	-7.2*	0.5
SMILES	CYP2C9 act	CYP2C19 inhib	CYP2C9 inh	Cav3 T inh	CYP2C19 activ
O=C(Cn1nnc(-c2ccccc2)n1)NCc1cccs1	1	72*	3	0.29	0.3
O=c1oc2ccccc2n1CCc1ccccc1	1	86*	2	0.0096	0.1
CCc1nnc(NC(=O)CSc2nnc(CSc3nc(C)cc(C)n3)o2)s1	0.8	2	21	0.21	1
Cc1cn(C(=O)C(C)N2C(=O)c3ccccc3C2=O)c(C)n1 (stereo not given)	0.8	50*	25	0.35	0.5
Cc1ccc(-c2csc(NC(=O)CSc3nc(C)cs3)n2)cc1	x	x	x	-4.6*	x
CCOC(=O)c1nnc2cc(-c3ccc(Br)cc3)nn2c1C	1	0	-2	0.29	1
O=C(COc1ccccc1)NC(NC(=S)Nc1ccccc1O)C(Cl)(Cl)Cl (stereo not given)	0.2	93*	83*	-7.9*	0.1
O=C(CSc1ncnc2c1oc1ccccc12)NCc1ccc(F)cc1	0.3	65*	72*	-1.1	0.3
O=C(CSC1=NCCS1)N1CCCC1	0.8	13	17	-0.15	0.9
O=C(NNC1=C(C(=O)C(F)(F)F)CCC1)c1cccc(Cl)c1	0.1	26	91*	-7.6*	0.7
Nc1nnc(COc2cccc(C(F)(F)F)c2)s1	1	64*	0	0.76	0.4
NC12CC3CC(C1)CC(CO)(C3)O2	0.9	11	11	0.16	0.9
Cc1noc(C)c1COc1ccc(C(=O)OCC(=O)NC2CCCCC2C)cc1 (stereo not given)	0.4	27	59*	-0.038	0.7
COc1ccc(-c2nn(-c3ccccc3)cc2/C=N/n2cnnc2)cc1OC	0.5	80*	46	2	0.2
CC(C)n1nnnc1SCC(=O)N1CCOCC1	1	5	0	-0.078	1
Cc1ccc(S(=O)(=O)Nc2ccc(Br)cc2/C=N/n2cnnc2)cc1	0.4	54*	62*	-0.33	0.5
O=C(CSc1nnc(-c2ccccc2)o1)N1CCc2ccccc2C1	0.9	13	12	-0.61	0.9
CCc1ccc2[nH]c(=O)c(CN(CCN3CCOCC3)C(=O)Nc3ccccc3F)cc2c1	0.5	50	52*	1.7	0.5
COC(=O)/C=C1\S/C(=N/NC(=O)c2ccccc2)NC1=O	0.2	7	81*	0.25	0.9
O=C(CN1C(=O)c2cccc3cccc1c23)Nc1ccc2c(c1)OCO2	0.8	7	15	-0.86	0.9
COc1cc(SC)ccc1C(=O)NCC1CCCO1 (stereo not given)	1.1	60*	-6	0.73	0.4
COc1ccc(C2C(C(C)=O)=C(C)Nc3ncnn32)cc1OC (stereo not given)	1	-10	2	-0.54	1.1
CN1C(=O)C(O)(C2COC(C)(C)CC2=O)c2cc(Br)ccc21 (stereo not given)	1	54*	-5	-0.047	0.5
CCOCCCNC(=O)C(c1ccccc1)N(Cc1ccc2c(c1)OCO2)C(=O)CNC(C)=O (stereo not given)	0.9	19	8	-0.47	0.8
O=c1cc(/C=C/c2ccccc2)oc2ccccc12	0.2	62*	79*	-1.2	0.4
CCNC(=O)NC(=O)C(C)Sc1nnc(COc2ccccc2Cl)o1 (stereo not given)	0.7	47	27	-1.4	0.5
O=c1o[nH]c(-c2ccccc2)c1C1=NCCCCC1	x	x	x	-0.59	x
CSc1nc(Sc2ccccc2)c2ccccc2n1	0.2	49	85*	0.43	0.5
CCC(C(=O)O/N=C(\N)c1ccc(C)cc1)c1ccccc1 (stereo not given)	0.8	1	16	-2.6	1

Assay outcomes from PubChem.
